High-throughput results as filed in PubChem BioAssay.
Most compounds without a hit are left out; they make up all but 21% or so of the library.
SARS PLP yeast – blocks SARS-CoV papain-like protease in a yeast assay; S. cerevisiae expressing SARS-CoV PLpro, growth rescue; Potency, µM (highest dose often 32.9 µM), for inactives: at the top dose activity, positive = growth rescue, hits mostly activators; 330,000 compounds, 0.19% hits; AID 485353; calls by dose curve; also: potency is read from the fitted curve at half-maximal effect; 0% is about no effect; nearly all actives have a fitted effect of over 55% in size
Pf growth 96h – P. falciparum growth inhibition at 96 hours. P. falciparum luciferase reporter growth, 96 h. Potency, µM (titrated, usually from 28.7 µM), inactives show at the highest dose activity change, negative = inhibition, actives largely listed as inhibitors. 320,000 compounds, 6.9% hits; also: potency is read from the fitted curve at half-maximal effect; % is scaled to controls: 0 for no effect and ±100 for the full control effect
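Infected RBCs, 2% Hct / 0.05% parasitemia final; luciferase-reporter P. falciparum; cpd 96 h, 37 C, 5% CO2; luciferase detection reagent; luminescence.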
Shiga toxin inh – inhibitors of Shiga toxin in Vero cells; Vero cells, Shiga toxin protein synthesis inhibition reporter; inhibition, % at 38.7 µM; 290,000 compounds, 9.2% hits; in the data active = inhibition mostly above about 28%, no sharp cut-off; inactive = mostly below about 43%; also: 0% is about no effect
NS1 function inh – inhibitors of influenza NS1 protein function; Potency, µM (highest dose often 46.1 µM), for inactives: top-dose activity, positive = more growth; 270,000 compounds, 0.4% hits; calls by dose curve; also: potency is read from the fitted curve at half-maximal effect; actives are rising curves; nearly all actives have a fitted effect of over 50% in size
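In this qHTS, NS1 from influenza A is expressed in budding yeast, where it slows growth. Cells are switched from glucose to 2% galactose medium (pH 6.0, -URA), treated with compound, and growth recovery is read at OD600.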
CHX counter – counter-screen hit for Shiga toxin inhibitors, cycloheximide | cell reporter, cycloheximide protein synthesis inhibition counterscreen | max response, % | 300,000 compounds, 12% hits | AID 2314; in the data active = max response mostly above about 13%, no sharp cut-off; inactive = mostly below about 14%; also: read at 38.3 µM for the half of the compounds with a filed dose; 0% is about no effect
Pf growth 48h – inhibits P. falciparum growth in the first generation, 48 h. Potency, µM (top dose mostly 28.7 µM), without a hit: at the highest dose activity change, negative = inhibition, usual class: inhibitors. AID 504832. P. falciparum luciferase growth in erythrocytes, 48 h. 310,000 compounds, 5.9% hits; also: potency is read from the fitted curve at half-maximal effect; % is scaled to controls: 0 for no effect and ±100 for the full control effect
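Here the parasites carry a stable luciferase gene and grow inside erythrocytes in Albumax-based RPMI medium with compound for one erythrocytic cycle. Activity is scored as loss of luminescent signal.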
Numbers without * were called inactive; ? = inconclusive; . = no result shown. Unless noted, calls follow the shape of the dose curve; as a rule, active = well fitted inhibition curve with a large enough effect; inconclusive = small, poorly fitted or top-dose-only effect, or another doubt; inactive = no such curve, though single readings can be large or run the other way.

SMILES | SARS PLP yeast | Pf growth 96h | Shiga toxin inh | NS1 function inh | CHX counter | Pf growth 48h
NS(=O)(=O)c1ccc(NC(=O)COc2ccc(C(=O)c3ccc(F)cc3)cc2)cc1 | -1% | ? | 20 | ? | -7 | ?
COc1ccc(/C(O)=C2/C(=O)C(=O)N(Cc3cccnc3)C2c2ccco2)cc1OC (stereo not drawn) | 1% | 46% | 8 | -5% | 12 | 7%
COc1ccc2[nH]c3c(C)c4ccncc4c(C)c3c2c1 | 0% | 0.37µM* | 8 | -54% | 1 | 0.37µM*
CCCc1cc(=O)c2ccc(OCC(C)=O)cc2o1 | 1% | 0% | 3 | -4% | 2 | 63%
Cc1ccc(-c2cc(C(=O)Nc3cc(C)on3)c3ccccc3n2)c(C)c1 | -25% | ? | 13 | -33% | 13 | ?
C=CCc1cccc(C=Nc2cc(Br)ccc2O)c1O | -43% | 12µM* | 22 | -46% | 6 | ?
COc1ccc(/C=C2\SC(=O)N(CCNC(=O)C3CCN(S(=O)(=O)c4cccs4)CC3)C2=O)cc1 | 4% | -31% | 44* | -9% | 35* | 54%
CCOC(=O)C1=C(C)C2C3C(=O)N(c4cc(C)ccc4C)C(=O)C3C1(C)C1C(=O)N(c3cc(C)ccc3C)C(=O)C21 (stereo not drawn) | -4% | ? | -11 | 7% | 1 | 13µM*
Cc1cc(C)n2nc(C(=O)OCC(=O)NCc3ccccc3)nc2n1 | 1% | -23% | . | . | . | -9%
OC(COC1CCCCC1)CN1CCN(c2ccccc2)CC1 (stereo not drawn) | 3% | . | 6 | 6% | -4 | 23%
CC(=O)c1c(C)[nH]c(C(=O)Nc2nc(-c3ccccc3)c(C)s2)c1C | 0% | -5% | 15 | 7% | 23* | 16%
CN(C)c1cc[n+](CC(=O)Nc2cccc([N+](=O)[O-])c2)cc1 | -1% | ? | -2 | ? | -2 | ?
C[C@H](O)CN(C)C | . | -13% | . | . | . | 6%
c1ccc(Nc2ccccc2)cc1 | -3% | 39% | . | . | . | 46%
Cc1c(C(=O)N2CCN(c3ccccn3)CC2)sc2ncnc(N3CCOCC3)c12 | -7% | -27% | -8 | -3% | -2 | .
c1ccc(CNc2nc(-c3ccccc3)nc3ccccc23)cc1 | -15% | -91% | . | -144% | -5 | ?
CN(Cc1nc(-c2cccc(Cl)c2)no1)C1CCOCC1 | 1% | 0% | 84* | 1% | 35* | 200%
C=CCn1c(SCC(=O)Nc2ccc(C(=O)O)cc2)nc2scc(-c3ccccc3)c2c1=O | -30% | . | . | . | . | .
COC1=C(Nc2ccccc2OC)C(=O)c2ccccc2C1=O | -3% | 2.3µM* | 20 | -2% | 12 | 2.3µM*
COc1cccc(CN2CC=C(c3ccc(F)cc3)CC2)c1 | -6% | ? | -5 | 9% | -2 | 6%
CCCNC(=O)N1[C@H]2CC[C@@H]1C(C(=O)OC)=C(c1ccc(Cl)c(C(F)(F)F)c1)C2 | -1% | ? | . | . | . | ?
COc1ccc(OCCSc2nnc(-c3ccccc3)n2N)cc1 | 4% | 13% | 11 | -8% | 9 | -2%
COc1cccc(CNC(=O)CCC2CCCN(C(=O)c3cc(C4CC4)[nH]n3)C2)c1 (stereo not drawn) | 1% | 23% | 34* | -1% | 17* | 57%
Cc1csc(NC(=O)CSC2=NCCS2)n1 | 5% | ? | 19 | 9% | 37* | 10%
CC(C)CC(=O)Nc1ccc(-c2nc3ccccc3c(=O)[nH]2)cc1 | 2% | 352% | 73* | 3% | 32* | 235%
SMILES | SARS PLP yeast | Pf growth 96h | Shiga toxin inh | NS1 function inh | CHX counter | Pf growth 48h
Nc1ccc(C#Cc2ccccc2)cc1 | 3% | 229% | 64* | -11% | 41* | 127%
CC(C)(C)c1nc(NCCO)c2nnn(Cc3ccccc3)c2n1 | -6% | ? | . | -26% | -3 | -10%
c1cnc2ccc(C(c3nnnn3C3CCCC3)N3CCN(c4nc5ccccc5s4)CC3)cc2c1 (stereo not drawn) | 3% | 1% | 13 | ? | 29 | 5.2µM*
CCn1c(SCC(=O)NCCc2ccccc2)nc2sc3c(c2c1=O)CCN(C)C3 | -1% | 0.37µM* | -8 | -2% | -2 | 1.7µM*
Cc1cccc(NC2=C(NC(=O)c3ccccc3)C(=O)c3ccccc3C2=O)c1 | -41% | ? | 30 | -35% | 14* | 0.47µM*
Cc1cnc(C(=O)Nc2ccc(C(C)C)cc2)cn1 | -3% | 420% | 134* | . | 46* | 338%
O=C(Nc1cccc(OCC(=O)N2CCOCC2)c1)c1cccc([N+](=O)[O-])c1 | 0% | 7.4µM* | -9 | 1% | -3 | 15%
CCOc1ccc(OCCSc2nc3ccccc3c(=O)[nH]2)cc1 | -8% | 47% | 23 | -1% | 2 | .
COc1ccc(-c2nnc(SCC(=O)Nc3nc4ccccc4s3)n2C)cc1 | 1% | . | -13 | 1% | 2 | 0%
O=C(NCC1CC1)C1(C(F)(F)F)CC(CCCO)CCCO1 (stereo not drawn) | . | . | 4 | . | -8 | .
CCn1c(COc2ccccc2OC)nnc1SCC(=O)NC1CCCC1 | 0% | -10% | -7 | -6% | -6 | -1%
COc1ccc(-n2nc([N+](=O)[O-])c(=NCc3ccco3)n2O)cc1 | 7% | 31% | 80* | . | 30* | 301%
COC(=O)CSc1nc2c(c(-c3ccco3)c1C#N)CCCC2 | -5% | . | 2 | -53% | 9 | 1.9µM*
